In PubChem BioAssay (EPA / NIEHS) one finds outcome and AC50 data, which are given here for 13 molecules.

Holding throughout (conditions): primary human HUVEC with PBMC; actives raise or lower the signal
Read-out in experiment [1]: Monocyte Chemoattractant Protein-1 (MCP1), CCL2 (gene 6347)
As to the kind of experiment: BSK_LPS_MCP1: BioMAP Diversity Plus: LPS Assay for Monocyte Chemoattractant Protein-1 (MCP1) Biomarker Activity (AID 2283081).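 For AC50: secreted MCP-1 protein quantified by ELISA in culture supernatant.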 In outline:
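ELISA read-out of MCP-1 after 24 h chemical dosing of a human umbilical vein endothelial cell/peripheral blood mononuclear cell co-culture stimulated with LPS. Gain or loss of signal fitted relative to DMSO controls.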

Experiment [2] is described as follows: BSK_LPS_PGE2: BioMAP Diversity Plus: LPS Assay for Prostaglandin E2 (PGE2) Biomarker Activity (AID 2283082).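 For AC50: secreted prostaglandin E2 measured by ELISA in LPS-stimulated co-culture.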 The method, boiled down:
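ELISA read-out of PGE2 from human umbilical vein endothelial cells co-cultured with peripheral blood mononuclear cells under LPS, 24 h post-dose. Gain or loss of signal scored relative to DMSO baseline.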

Read-out in experiment [3]: Macrophage colony-stimulating factor (MCSF), CSF1 (gene 1435)
As to the kind of experiment: BSK_LPS_MCSF: BioMAP Diversity Plus: LPS Assay for Macrophage colony-stimulating factor (MCSF) Biomarker Activity (AID 2283083). In outline: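 HUVEC + PBMC co-culture (human primary), 24 h post-dose; M-CSF by ELISA; gain/loss of signal fitted bidirectionally vs DMSO baseline.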

Read-out in experiment [4]: Tissue Factor, F3 (gene 2152)
As to the kind of experiment: BSK_LPS_TissueFactor: BioMAP Diversity Plus: LPS Assay for Tissue Factor Biomarker Activity (AID 2283084). In outline:
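HUVEC/PBMC co-culture, LPS-activated; CD142 ELISA read 24 h post-dose; bidirectional curve fit vs DMSO negative control.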

Read-out in experiment [5]: Tumor necrosis factor (Homo sapiens) (UniProt P01375)
Briefly: BSK_LPS_TNFa: BioMAP Diversity Plus: LPS Assay for Tumour Necrosis Factor alpha (TNFa) Biomarker Activity (AID 2283085).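 For AC50: TNFa protein level quantified by ELISA in the co-culture.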 The method, boiled down:
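HUVEC/PBMC co-culture, LPS-stimulated; 24 h post-dose; TNFa by ELISA; gain or loss of signal fitted bidirectionally vs DMSO baseline.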

Read-out in experiment [6]: Vascular cell adhesion molecule 1 (VCAM1), VCAM1 (gene 7412)
As to the kind of experiment: BSK_LPS_VCAM1: BioMAP Diversity Plus: LPS Assay for Vascular cell adhesion molecule 1 (VCAM1) Biomarker Activity (AID 2283086). The method, boiled down:
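ELISA read-out of VCAM-1 at 24 h post-dosing in an LPS-driven HUVEC/PBMC primary human co-culture; gain or loss of signal fitted bidirectionally against DMSO baseline. Cytotoxicity tracked in parallel cultures by SRB total-protein staining.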

Read-out in the next experiment: CD38, CD38 (gene 952)
Briefly: BSK_SAg_CD38: BioMAP Diversity Plus: SAg Assay for CD38 Biomarker Activity (AID 2283087). The method, boiled down:
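Measures CD38 on a human endothelial/PBMC co-culture driven by SEB and TSST-1, 24 h after compound exposure, using ELISA with fluorescence detection; DMSO defines baseline for bidirectional curve fitting.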

Read-out in a further experiment: CD40, CD40 (gene 958)
Briefly: BSK_SAg_CD40: BioMAP Diversity Plus: SAg Assay for CD40 Biomarker Activity (AID 2283088). In outline:
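HUVEC/PBMC co-culture, 24 h post-dose; CD40 by ELISA, fluorescence intensity; bidirectional fit vs DMSO negative control.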

Read-out in a further experiment: CD69, CD69 (gene 969)
As to the kind of experiment: BSK_SAg_CD69: BioMAP Diversity Plus: SAg Assay for CD69 Biomarker Activity (AID 2283089).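 For AC50: cell surface CD69 protein quantified by ELISA with fluorescence detection.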 The method, boiled down: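 Endothelial/PBMC co-culture; chemical added; 24 h incubation; CD69 ELISA with fluorescence detection; bidirectional fit vs DMSO.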

Read-out in experiment [7]: Monocyte Chemoattractant Protein-1 (MCP1), CCL2 (gene 6347)
As to the kind of experiment: BSK_SAg_MCP1: BioMAP Diversity Plus: SAg Assay for Monocyte Chemoattractant Protein-1 (MCP1) Biomarker Activity (AID 2283090). The method, boiled down:
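Values derive from bidirectional fitting of ELISA-measured MCP1 against DMSO controls. Readings were taken 24 h after dosing human vascular endothelial cells co-cultured with peripheral blood mononuclear cells under superantigen stimulation.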

As usually defined, the AC50 is the midpoint of the concentration-response curve, whichever way the signal moves.

Several values for one entry are separate records, joined by “and”; a condition that tells them apart may be missing. Identical values can stand only once. Some compounds were tested as several samples or in several runs, with calls that do not always agree. Activity calls are given as the source filed them. Rule for the calls: active = hit-call score of the fitted dose curve at least 0.9, where 1 is the maximum; inactive = score below 0.9.

Sequence of Tumor necrosis factor (Homo sapiens) (P01375 whole entry, looked up): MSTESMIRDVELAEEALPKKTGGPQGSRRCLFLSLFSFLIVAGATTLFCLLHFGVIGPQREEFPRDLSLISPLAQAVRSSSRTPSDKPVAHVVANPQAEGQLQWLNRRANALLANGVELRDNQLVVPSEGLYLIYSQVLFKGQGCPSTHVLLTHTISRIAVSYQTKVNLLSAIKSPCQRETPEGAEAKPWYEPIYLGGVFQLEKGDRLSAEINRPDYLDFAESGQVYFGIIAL

For the molecule `CCCCC(CC)C(=O)O` (configuration not stated), the outcome in experiment [1], in experiment [2], in experiment [3], in experiment [4], in [5] and in [6] was inactive. For the same molecule, the outcome with CD38, CD38 (gene 952) was “inactive”; with CD40, CD40 (gene 958) it was “inactive”; with CD69, CD69 (gene 969) it was “inactive”; in [7], “inactive”.
With `Cc1cccc2c1ccc1ccccc12`, the outcome in experiment [1] was “inactive”; in experiment [2], “inactive”; in [3] it was “inactive”; in experiment [5], “inactive”; with CD38, CD38 (gene 952), “inactive”; with CD40, CD40 (gene 958), “inactive”. The outcome was “inactive” with CD69, CD69 (gene 969) and “inactive” in experiment [7]. In addition, the AC50 in experiment [4] was 3.97 µM (active).
Take `NC(=NCCCCCCN=C(N)/N=C(\N)Nc1ccc(Cl)cc1)/N=C(\N)Nc1ccc(Cl)cc1`: the concentration at half-maximal activity (AC50) in experiment [1] was 4.95 µM (active); in experiment [3] it was 4.92 µM (active); in experiment [4], 4.98 µM (active); in experiment [5] it was 20.5 µM (active); in experiment [6], 6.08 µM (active); with CD38, CD38 (gene 952) it was 8.71 µM (active). For the same molecule, the AC50 is 5.1 µM (active) in the experiment with CD40, CD40 (gene 958) and 7.57 µM (active) with CD69, CD69 (gene 969). For the same molecule, the result in [2] was inactive.
For the molecule `CC(=O)Nc1ccc(O)cc1`, the result in [1], in experiment [2], in experiment [3], in experiment [4], in experiment [5] and in [6] was inactive. The outcome with CD38, CD38 (gene 952) was “inactive”; with CD40, CD40 (gene 958), “inactive”; with CD69, CD69 (gene 969), “inactive”; in experiment [7], “inactive”.
With `O=C(NCc1ncc(C(F)(F)F)cc1Cl)c1c(Cl)cccc1Cl`, the result in experiment [1], in experiment [2], in [3], in [4], in experiment [5] and in [6] was inactive. The outcome was “inactive” with CD38, CD38 (gene 952); “inactive” in the experiment with CD40, CD40 (gene 958); “inactive” with CD69, CD69 (gene 969); “inactive” in experiment [7].
With `CS(=O)(=O)c1ccc([C@@H](CC2CCCC2)C(=O)Nc2cnccn2)cc1Cl`, the outcome was “inactive” in experiment [1]; “inactive” in [2]; “inactive” in experiment [3]; “inactive” in [4]; “inactive” in [5]; “inactive” with CD38, CD38 (gene 952). The outcome is “inactive” in the experiment with CD40, CD40 (gene 958); “inactive” in the experiment with CD69, CD69 (gene 969); “inactive” in experiment [7].
For the molecule `CC1=NN(c2ccccc2)C(=O)C1`, the result in [1], in experiment [2], in experiment [3], in [4], in [5] and in [6] was inactive. For the same molecule, the outcome with CD38, CD38 (gene 952) was “inactive”; in the experiment with CD40, CD40 (gene 958) it was “inactive”; with CD69, CD69 (gene 969) it was “inactive”; in experiment [7], “inactive”.
As for `COc1cccc(O)c1`, the outcome in experiment [1], in experiment [2], in experiment [3], in experiment [4], in [5] and in experiment [6] was inactive. Also, the outcome is “inactive” with CD38, CD38 (gene 952); “inactive” in the experiment with CD40, CD40 (gene 958); “inactive” with CD69, CD69 (gene 969); “inactive” in experiment [7].
`O=P(O)(O)CCC(F)(F)C(F)(F)C(F)(F)C(F)(F)C(F)(F)C(F)(F)C(F)(F)C(F)(F)F`: the outcome in [1] is “inactive”; in [2], “inactive”; in experiment [4], “inactive”; in [5], “inactive”; in experiment [6], “inactive”; with CD38, CD38 (gene 952) it was “inactive”. The outcome in the experiment with CD40, CD40 (gene 958) is “inactive”; in the experiment with CD69, CD69 (gene 969) it was “inactive”; in experiment [7], “inactive”. The AC50 is 30 µM (active) in [2]; 27.7 µM (active) and 30 µM (active) in [3]; 30 µM (active) in the experiment with CD38, CD38 (gene 952); 30 µM (active) with CD40, CD40 (gene 958).
As for `Cc1[nH]nc2c1N=C(c1ccccc1Cl)c1cc([N+](=O)[O-])ccc1N2`, the AC50 in experiment [1] is 5.17 µM (active); in experiment [2] it was 2.36 µM (active); in [3] it was 3.38 µM (active); in experiment [4], 4.61 µM (active); in [5], 4.86 µM (active); in experiment [6] it was 3.99 µM (active). Moreover, the AC50 with CD38, CD38 (gene 952) is 5.77 µM (active); in the experiment with CD40, CD40 (gene 958) it was 4.7 µM (active); with CD69, CD69 (gene 969) it was 3.81 µM (active); in [7], 3.44 µM (active).
On to `OCC(F)(F)C(F)(F)C(F)(F)C(F)(F)C(F)(F)C(F)(F)C(F)(F)C(F)(F)C(F)(F)C(F)(F)C(F)(F)F`, for which the outcome in experiment [1] was “inactive”; in experiment [3], “inactive”; in [4] it was “inactive”; in [5], “inactive”; in experiment [6] it was “inactive”; with CD38, CD38 (gene 952), “inactive”. Moreover, the outcome is “inactive” with CD40, CD40 (gene 958); “inactive” with CD69, CD69 (gene 969); “inactive” in [7]. The concentration at half-maximal activity (AC50) in [2] is 42.7 nM (active) and 227 nM (active); in experiment [3], 0.417 µM (active); in experiment [5] it was 1.01 µM (active); with CD38, CD38 (gene 952) it was 0.00623 µM (active).
`O=C1NS(=O)(=O)c2ccccc21`: the outcome in experiment [1] is “inactive”; in [2], “inactive”; in experiment [3], “inactive”; in [4], “inactive”; in experiment [5], “inactive”; with CD38, CD38 (gene 952), “inactive”. Also, the outcome is “inactive” with CD40, CD40 (gene 958); “inactive” with CD69, CD69 (gene 969); “inactive” in [7].
`CN(CCO)S(=O)(=O)C(F)(F)C(F)(F)C(F)(F)C(F)(F)C(F)(F)C(F)(F)C(F)(F)C(F)(F)F`: the outcome in experiment [1], in experiment [2], in experiment [3], in [4], in experiment [5] and in [6] was inactive. Besides, the outcome in the experiment with CD38, CD38 (gene 952) was “inactive”; with CD40, CD40 (gene 958) it was “inactive”; in the experiment with CD69, CD69 (gene 969), “inactive”; in [7], “inactive”.
